SUMO Mot1 rescue: inhibitors of SUMOylation pathway: yeast Mot1-301 growth rescue | S. cerevisiae Mot1-301 growth rescue, ATP luminescence, 38.5C; percent above DMSO median, 100 means doubled | growth rescue, % at 18.8 µM | 320,000 compounds, 1% hits;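 active = every valid replicate shows activation above 250% relative to neutral control wells; inactive = the rest, any valid replicate at or below 250%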;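 note: OY570 slx delta 5 strain wells were the positive control but not used for scaling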
PfM18AAP inh-1: PfM18AAP enzyme inhibition; recombinant PfM18AAP, H-Glu-NHMec fluorogenic cleavage; inhibition, % at 7.35 µM; 290,000 compounds, 1.2% hits;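 active = inhibition above the campaign mean inhibition over all tested compounds plus 3 SD, cut at about 28% in these data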;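 note: 0% = plate median of test compound wells and 100% = 2 mM ZnCl2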
HIF activator: HIF pathway transcriptional activation; U2OS HRE-luciferase reporter, luminescence; normalized: DMSO 0%, desferrioxamine 100%; activation, % at 7.5 µM (by protocol); 300,000 compounds, 0.32% hits; AID 1910;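 active = mean activation of at least 10% of the iron chelator positive control signal, with at least half of replicates also reaching 10%; inconclusive = mean and replicate majority disagree about reaching 10%; inactive = mean and most replicates under 10%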
ALR inh: blocks human ALR sulfhydryl oxidase activity | P55789 | purified ALR, DTT oxidation, H2O2 HRP-luminol luminescence | inhibition, % (concentration not given with the values) | 290,000 compounds, 3.8% hits | AID 485317;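 active = mean replicate inhibition above about 79%, with every replicate also reaching it, limit read from the data; inconclusive = only one of the two criteria met; inactive = mean below limit and not every replicate reaching it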
Target sequence (P55789 whole entry, looked up): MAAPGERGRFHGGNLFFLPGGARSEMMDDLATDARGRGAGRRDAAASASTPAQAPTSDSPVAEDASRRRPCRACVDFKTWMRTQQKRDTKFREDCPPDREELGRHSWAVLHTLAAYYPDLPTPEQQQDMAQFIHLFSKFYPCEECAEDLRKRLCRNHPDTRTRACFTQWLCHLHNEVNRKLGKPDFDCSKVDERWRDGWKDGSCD
PfM18AAP inh-2: confirmation of Plasmodium falciparum M18 aspartyl aminopeptidase inhibitors; recombinant PfM18AAP, H-Glu-NHMec fluorogenic cleavage; 2,400 compounds, 28% hits; inhibition, % at 7.35 µM; AID 2170; shares compounds with PfM18AAP inh-1;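 active = mean inhibition over replicate wells above the hit cutoff set for the earlier primary screen, cut at about 29% in these data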;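 note: 0% = median of test compound wells and 100% = 2 mM ZnCl2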
CTSL1 confirm: Cathepsin L (human) inhibition, confirmation. shares compounds with PfM18AAP inh-1. purified cathepsin L1, Z-Leu-Arg-MCA fluorescence. inhibition, % at 5.96 µM. 2,400 tested, under 10 active. AID 2178;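 active = average inhibition across replicates above the hit cutoff set in the earlier primary screen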;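 note: 0% = median of test compound wells and 100% = Z-Phe-Ala-diazomethylketone 1 µM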
Target sequence (P07711 whole entry, looked up): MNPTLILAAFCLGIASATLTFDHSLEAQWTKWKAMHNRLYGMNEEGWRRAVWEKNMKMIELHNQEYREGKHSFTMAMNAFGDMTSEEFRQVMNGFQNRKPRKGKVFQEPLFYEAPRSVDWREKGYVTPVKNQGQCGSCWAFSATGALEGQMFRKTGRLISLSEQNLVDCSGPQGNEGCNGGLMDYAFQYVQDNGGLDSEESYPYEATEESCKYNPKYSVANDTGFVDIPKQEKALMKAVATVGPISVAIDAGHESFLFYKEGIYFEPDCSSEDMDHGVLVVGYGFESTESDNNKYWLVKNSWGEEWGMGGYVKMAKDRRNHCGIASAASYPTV
* = called active by the depositor; ? = inconclusive; nt = no result shown. Rows were chosen to be rich in hits. Some 5.3% of all compounds tested hit in one or more screens of this group.

SMILES	SUMO Mot1 rescue	PfM18AAP inh-1	HIF activator	ALR inh	others
CN1CCN(c2cc(N3CCCC3)c([N+](=O)[O-])cc2F)CC1	332*	1	-3	-5
CN1CCc2cc3c(c4c2C1Cc1ccccc1-4)OCO3 (stereo not given)	102	50*	2	22	PfM18AAP inh-2=5;CTSL1 confirm=46*
CNS(=O)(=O)c1ccc(-c2ccc(C=C3C(=O)NC(=O)NC3=O)o2)cc1	-11	-2	0	88*
C/C(O)=C(\C#N)C(=O)Nc1cc(Br)ccc1Br	-1	nt	nt	97*
O=c1ccc2cc(O[C@@H]3O[C@@H](CO)[C@H](O)[C@@H](O)[C@@H]3O)c(O)cc2o1	-12	32*	-28	?	PfM18AAP inh-2=-10;CTSL1 confirm=7
Cc1nc2ccccc2c(=O)n1/N=C/c1cc(Br)cc(Br)c1O	62	nt	181*	1
CN1CCC(c2c[nH]c3ccccc23)C1 (stereo not given)	-13	9	-31	4
CCN(CC)P(=S)(c1c(C)nc2ccccn12)c1c(C)nc2ccccn12	-21	32*	1	3	PfM18AAP inh-2=-15;CTSL1 confirm=0
Cc1ccccc1N1C(=O)NC(=O)/C(=C\c2cc(Br)c(N3CCOCC3)o2)C1=O	-8	41*	0	59
COC(=O)C1=C(c2ccccc2OCc2ccccc2)C[C@@H]2CC[C@H]1N2C(=O)NCc1ccc(Br)cc1	-2	nt	nt	-4
C/C(=N\NC(=O)c1ccncc1)c1c(O)[nH]c(=O)[nH]c1=O	-13	nt	2	-24
Cc1ccccc1N1C(=O)NC(=O)/C(=C/c2ccc(N3CCOCC3)o2)C1=O	-5	10	0	6
O=C(c1ccc(Cl)cc1)C1CCCN(Cc2ccc3c(c2)OCCO3)C1 (stereo not given)	211	2	0	5
Cc1cc(/C=C2/C(=O)NC(=O)N(Cc3ccco3)C2=O)c(C)n1-c1ccccc1O	nt	16	0	81*
CCN1CCN(C(c2cccs2)C(C)NC(=O)Oc2ccccc2)CC1 (stereo not given)	19	9	-1	0
Cc1oc(-c2cccs2)nc1CSCC(=O)N1CCC2(CC1)OCCO2	-11	-7	0	99*
Cn1nccc1C(=O)N1CCC2(CC1)OCCO2	-7	4	0	8
O=C1Nc2ccccc2C(c2ccccc2)=NC1O (stereo not given)	617	0	-1	1
CCOC(=O)c1[nH]c(C)c(C(=O)N2CCC3(CC2)OCCO3)c1C	-18	-9	0	-8
CN1C(=O)c2ccccc2NC(=O)[C@]12O[C@@H]2c1ccccc1	4	4	0	98*
CC1(C)OC(c2ccccc2)=C/C(=C/C=C2C(=O)NC(=S)NC2=O)O1	-8	10	0	88*
O=C(Cc1cccs1)N1CCC2(CC1)OCCO2	-10	-5	0	-3
Cc1ccc(Sc2ccc(C=C3C(=O)N(C)C(=O)N(C)C3=O)o2)cc1	9	-3	0	97*
O=C(Nc1ccc(Cl)cc1C(=O)c1ccccc1)c1ccc(Br)o1	4	-8	1	0
O=C(NC1(C(F)(F)F)Oc2ccccc2O1)N1CCC2(CC1)OCCO2	-18	71*	0	-26	PfM18AAP inh-2=68*;CTSL1 confirm=-9
SMILES	SUMO Mot1 rescue	PfM18AAP inh-1	HIF activator	ALR inh	others
CC1CCCN(C(=O)CCl)C1 (stereo not given)	-15	3	0	-6
CCCCOC(=O)C1=C(N)OC2=C(C(=O)CCC2)[C@]12C(=O)Nc1ccccc12	99	-9	0	-1
COC(=O)C1=C(c2cccc(C#N)c2)C[C@@H]2CC[C@H]1N2C(=O)NCCc1ccccc1	1	nt	nt	1
NS(=O)(=O)c1ccc(N=Nc2c(O)[nH]c(=S)[nH]c2=O)cc1	-6	32*	0	0	PfM18AAP inh-2=11;CTSL1 confirm=14
NS(=O)(=O)c1ccc(-c2ccc(C=C3C(=O)NC(=S)NC3=O)o2)cc1	10	15	-1	-21
NS(=O)(=O)c1ccc(-c2ccc(C=C3C(=O)NC(=O)NC3=O)o2)cc1	-11	15	0	98*
CCN(CC)c1ccc(/C=C2\C(=O)NC(=O)N(Cc3ccco3)C2=O)cc1	13	12	0	nt
O=C(Cc1ccc(N(CCCl)CCCl)cc1)NC(Cc1ccc(Cl)cc1)C(=O)O (stereo not given)	-7	-2	0	98*
CN1C(=O)C(=Cc2ccc(-c3cccc(Cl)c3)o2)C(=O)N(C)C1=O	-10	-2	-1	12
O=C(c1ccc(Cl)cc1)C1CCCN(Cc2ccc3ncccc3c2)C1 (stereo not given)	258*	-4	0	nt
Cc1nc2ccccc2c(=O)n1-c1ccc(Br)cn1	-8	-5	0	-3
CC1=CC(=C2C(=O)NC(=O)NC2=O)C=C(C(F)(F)F)N1C(C)C	-3	5	0	2
O=C(NC1CCCCC1)[C@@H]1CC=C[C@@H]2CCN(Cc3ccccc3)C(=O)[C@@H]21	-16	nt	0	-18
COC(=O)C1=C(c2c(C)noc2C)C[C@@H]2CC[C@H]1N2C(=O)N1CCc2cc(OC)c(OC)cc2C1	6	nt	nt	-16
Cc1ccc(-c2nc3ccccc3c(=O)n2-c2ncccc2C)cc1	291	-2	-1	24
CCN1C(=O)NC(=O)/C(=C\c2cn(CC(=O)O)c3ccccc23)C1=O	-5	-17	-4	6
NC(=O)CSc1nnc([C@@H](N)Cc2c[nH]c3ccccc23)o1	1	-4	0	17
ClCCN1CCN(c2ccnc3cc(Cl)ccc23)CC1	-3	2	-18	-8
N#C[C@H](O[C@@H]1O[C@H](CO[C@@H]2O[C@H](CO)[C@@H](O)[C@H](O)[C@H]2O)[C@@H](O)[C@H](O)[C@H]1O)c1ccccc1	2	nt	nt	-18
CC1CCCC(C)N1/N=C/c1c[nH]c2ccc(Br)cc12 (stereo not given)	-12	2	0	99*
COc1ccc(-c2nc(CSCC(=O)N3CCC4(CC3)OCCO4)c(C)o2)cc1OC	-3	2	0	100*
O=C(O)CCn1cc(C=C2C(=O)NC(=O)NC2=O)c(-c2ccc(Br)cc2)n1	216	-3	0	87*
CCC(=Nc1cc(OC)ccc1OC)c1c(O)[nH]c(=O)[nH]c1=O	-19	29*	-1	-12
CN1C(=O)C(c2ccccc2)C(=O)N(C)C1=O	-8	nt	1	7
O=C(c1cccc(C(F)(F)F)c1)N1C[C@H]2C[C@@H](C1)c1cccc(=O)n1C2	-1	10	0	-8
O=C(O)Cn1cc(/C=C2\C(=O)NC(=O)N(Cc3ccco3)C2=O)c2ccccc21	11	16	0	98*
COC1=CC2[C@@H]3Cc4ccc(OC)c(O)c4[C@]2(CCN3C)CC1=O (stereo not given in full)	-18	nt	nt	nt

High-throughput results from PubChem BioAssay.
